Rows were chosen to be rich in hits. Some 12% of all compounds tested hit in one or more screens of this group.
L major viab – Leishmania major promastigote growth inhibition; Leishmania major promastigotes, resazurin fluorescence viability; inhibition, % at 10 µM; actives 9% (n = 200,000); AID 1063; in the data active means inhibition above about 50%;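 further: promastigotes grown with compound for 44 hours at 28 °C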
Insulin prom up – MIN6 insulin promoter up-regulation; MIN6 insulin promoter-GFP reporter, high-content imaging; hits give high values; z-score at 5 µM; actives 0.3% (n = 190,000);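 active means z-score above 3 at 5 µM with at least 500 cells counted in the well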
ROMK mod – modulators of human ROMK potassium channel; B-score at 10 µM; P48048; Tet-inducible ROMK, thallium flux fluorescence; actives lie on both sides; actives 2% (n = 130,000);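 active means signal ratio slope over the read window, or its plate-corrected B-score, at least 3 SD from the plate mean, either direction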;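 further: B-score of the F/F0 ratio slope over 7 to 12 s after thallium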
Target sequence (P48048 whole entry, looked up): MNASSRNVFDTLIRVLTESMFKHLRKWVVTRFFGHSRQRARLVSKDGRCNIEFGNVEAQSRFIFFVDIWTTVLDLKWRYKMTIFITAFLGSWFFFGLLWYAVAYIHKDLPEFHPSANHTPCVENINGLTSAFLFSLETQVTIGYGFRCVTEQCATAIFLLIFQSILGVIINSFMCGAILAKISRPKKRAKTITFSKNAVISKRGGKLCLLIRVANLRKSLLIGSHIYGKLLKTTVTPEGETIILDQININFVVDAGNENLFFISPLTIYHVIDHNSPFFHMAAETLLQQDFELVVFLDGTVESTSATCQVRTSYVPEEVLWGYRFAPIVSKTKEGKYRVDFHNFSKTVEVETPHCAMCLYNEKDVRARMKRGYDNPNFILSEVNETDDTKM
INS promoter inh – TRM-6 insulin promoter activity inhibition; AID 1273; actives 0.9% (n = 130,000); inhibition, % at 2 µM; TRM-6 cells (human fetal islet line), insulin promoter-eGFP reporter, imaging; reporter expression induced with tamoxifen;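 active means inhibition above the mean plus 3 SD, with well images judged a real hit on visual review, cut at about 60% in these data, passing the limit was not always enough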
KCC2 mod – modulators of human KCC2 chloride dependent transport | Q9H2X9 | actives 2.2% (n = 190,000) | B-score of Tl+ flux slope (higher = more flux/activation; lower = inhibition) at 10 µM | KCC2 cells, thallium flux FluoZin-2 fluorescence;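 active means thallium flux slope and its plate-corrected score both differing from the plate sample mean at a set confidence after two filtering rounds, in either direction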;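 further: slope of fluorescence scaled to starting intensity during 10 to 20 s after thallium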
WT yeast gro inh – growth inhibition of WT yeast, mitochondrial fusion screen. actives 2.1% (n = 190,000). mitochondrial fusion phenotypic screen, WT strain. inhibition, % at 10 µM; in the data active means inhibition above about 58%; tested in S. cerevisiae
An asterisk follows results filed as active; x = not tested or not shown.

SMILES	L major viab	Insulin prom up	ROMK mod	INS promoter inh	KCC2 mod	WT yeast gro inh
CCOC(=O)CNC(=S)N(CCCN1CCCCCC1)Cc1cccs1	73*	-1.1	-2.7	x	-0.083	-5
CC(C)CC(=O)NC(=S)Nc1ccc(S(=O)(=O)N2CCN(C)CC2)cc1	67*	0.15	-0.042	-8	-0.11	-2
COc1ccc(-c2noc(CSc3nc4ccccc4c(=O)n3-c3ccccc3)n2)cc1OC	24	x	-0.32	50	-0.81	17
Cc1cc(-c2ccc(Br)s2)nc(-n2cccc2)n1	0	-0.75	-0.6	x	-0.65	33
Cc1cc(=O)[nH]c(SCC(=O)NCC2CCCCC2)c1C#N	5	0.43	1.3	x	0.15	-10
O=C1CCC2c3ccc4ccccc4c3CCN12 (stereo not drawn)	-6	x	-1.2	-319	0.4	5
O=C(NCCc1ccc(Cl)cc1)Nc1cccc(Cl)c1	1	x	x	-21	-1.4	61*
CCOC(=O)c1c(O)c2c([nH]c1=O)CCCC2	-3	-1.2	0.64	11	x	4
Cc1ccc(S(=O)(=O)Cc2ccc(C(=O)N3CCN(Cc4ccccc4)CC3)o2)cc1	99*	0.34	x	x	-1.4	12
Cc1nc(N2CCOCC2)nc(OC(C)C)c1[N+](=O)[O-]	-3	-0.32	-0.046	6	-0.83	-30
CCC(Oc1cc(Cl)ccc1Cl)C(=O)NNC(=O)CCC(=O)O (stereo not drawn)	-3	-0.12	0.04	-6	0.67	-11
CC12CCC(C(=O)O)(c3nc4cc([N+](=O)[O-])ccc4nc31)C2(C)C (stereo not drawn)	x	-0.25	x	x	-0.041	x
COc1cccc(/C=N/Nc2nc(Nc3ccc([N+](=O)[O-])cc3)nc(N3CCCC3)n2)c1O	100*	-3.5	-0.49	x	0.69	-7
Fc1ccccc1N1CCN(CC2CC3C=CC2C3)CC1 (stereo not drawn)	89*	x	-0.16	-34	0.61	17
CCCCN(C)CCCNC(=O)c1ccc(N2CCCC2=O)cc1	51*	-0.16	-0.056	x	x	-3
CS(=O)(=O)ON=C1CCN(S(=O)(=O)c2ccccc2)CC1	-6	3.5*	-0.3	x	-0.22	-8
Cc1ccccc1CN(C)CC(=O)Nc1c(C)cccc1C(C)C	21	0.09	-2.3	x	-0.2	8
O=C(/C=C/Nc1ccc(S(=O)(=O)Nc2ncccn2)cc1)c1ccc(Cl)c(Cl)c1	-4	-0.31	x	6	0.68	4
O=C(NC(=S)NCc1ccccc1)c1ccccc1F	-2	0.06	x	3	15*	6
OC(COc1ccc(Cl)cc1)CN1C2=NCCCN2c2ccccc21 (stereo not drawn)	63*	-1.9	-2.4	27	0.68	-43
Cc1ccc(CNc2nc3ccccc3n3cnnc23)cc1	-2	-0.5	x	x	-0.01	12
CCN(CC)CCCNc1nc(-c2ccccc2)nc2ccccc12	72*	-1.4	-0.99	-174	-0.042	-21
CN(C)CCCN1CC(C(=O)O)CC1=O (stereo not drawn)	-7	0.01	x	13	-0.059	-6
CCOC(=O)C1CCN(Cc2ccc(C(=O)OC)cc2)CC1	95*	-0.11	x	-27	-0.26	-6
Cc1c(C(=O)Cc2ccccc2)n(C)c2ccccc12	1	0.04	-0.63	x	-0.81	3
SMILES	L major viab	Insulin prom up	ROMK mod	INS promoter inh	KCC2 mod	WT yeast gro inh
C=CCOC(=O)/C(=C\c1cccc2ccccc12)NC(=O)c1ccccc1	11	-0.56	x	x	-0.16	11
COc1ccccc1NC(=O)CN1CCN(CC(=O)Nc2ccc(Cl)c(C(F)(F)F)c2)CC1	33	-0.73	-2.5*	-107	x	50
c1ccc(Cc2noc(CN3CCN(Cc4ccc5c(c4)OCO5)CC3)n2)cc1	90*	x	-0.68	x	0.98	-16
COCCCNC(=O)[C@H](CSCc1ccccc1)N1Cc2ccccc2C1=O	x	x	x	x	-2.2	x
CCOC(=O)c1ccc2c(c1)nc(SC/C(O)=C(\C#N)c1nc3ccccc3[nH]1)n2CC	-3	-0.4	x	-7	0.98	3
Cc1ccc(S(=O)(=O)NNC(=O)Cc2cccn2C)cc1	-9	0.31	0.15	x	0.29	-13
CC(C)C(=O)Nc1ccc(C(=O)c2ccccc2)cc1	99*	x	x	0	-0.013	12
O=C(NNc1nc(-c2ccccc2)cs1)c1ccc(F)cc1	9	-1.3	0.94	x	-3.3	-12
Cc1ccc(N(CC(=O)NCCSCc2ccco2)S(=O)(=O)c2ccc(F)cc2)cc1	69*	-0.19	0.82	x	-1.8	13
Cc1cc(C)cc(-n2c(C)cc(/C=N/NC(=O)c3ccncc3)c2C)c1	-3	-0.03	0.73	x	0.74	-8
C/C(=N\Nc1ccc(Cl)c(C(=O)O)c1)c1ccccn1	x	-0.44	x	x	-0.79	x
CCC1=C/C(=C/c2sc3ccccc3[n+]2CC)CC(C)(C)C1	99*	x	-0.7	-19	1.2	20
O=C(CN1CCN(S(=O)(=O)c2ccc3ccccc3c2)CC1)Nc1ccc2c(c1)CCC2	89*	0.49	x	-17	0.5	7
O=C(NC(c1ccc(Cl)cc1)c1c(O)ccc2ccccc12)c1ccccc1 (stereo not drawn)	99*	-1.9	0.68	-3	-0.02	56
CC(NC(=O)COc1ccc([N+](=O)[O-])cc1)c1ccccc1 (stereo not drawn)	3	0.23	0.044	-24	1.1	-2
Cc1cc(C)n(-c2nc3ccccc3c(=O)n2OCCOc2ccccc2)n1	1	x	-1.3	-11	0.36	-8
CCN=c1scc(C)n1/N=C/c1cc(Br)c(O)c(OC)c1	18	-1.2	1.8	-89	-0.22	17
C[C@@H]1CN(Cc2nc(-c3ccc(Cl)cc3)no2)C[C@H](C)O1	-7	0.17	0.52	x	0.053	19
COc1ccc(SCC(=O)Nc2ccc(N3CCN(C)CC3)c(F)c2)cc1	94*	2.7	1.5	x	-0.21	6
Cc1ccc(-c2cc(-c3ccco3)c3c(N)c(C(=O)NN)oc3n2)cc1	x	3*	x	x	-1.3	x
Cc1ccc(NC(=O)c2ccc(NCc3ccc(F)cc3)nc2)cc1	-5	-0.34	0.48	x	0.73	-4
CCCC(=O)Nc1cccc(Oc2nc(C)cc(C)c2C#N)c1	52*	-1.1	x	49	-0.61	0
COc1cc(C2N(C)CCC3(OCCO3)C2(C)C)cc(OC)c1OC (stereo not drawn)	58*	-0.28	-0.016	36	-0.04	-11

Bioassay records from PubChem.
